# Reference: PubChem BioAssay (NCI)
# This is part of a sample that, as a whole, favours compounds with a hit. Of some 83,000 tested, about 20% had one in any assay.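 Testing used 96-well plates and a 48-hour single-concentration exposure. Example: -40 means 40% of the starting cells died.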 Values without a mark were called inactive. Calls of active or inactive are those of the source. Rule for the calls: active = growth percent below 10; inactive = the rest.
# Assays:
# Experiment in all cases: NCI-60 one-dose screen, 48 h (100 = growth as untreated, 0 = no growth, -100 = all killed)
# Settings in all cases: 10 µM
# T-47D breast = tested on: T-47D breast
# BT-549 breast = tested on: BT-549 breast
# MDA-MB-435 melanoma = tested on: MDA-MB-435 melanoma
# SW-620 colon = tested on: SW-620 colon
# MCF7 breast = tested on: MCF7 breast
# HCT-116 colon = tested on: HCT-116 colon
# HCC-2998 colon = tested on: HCC-2998 colon
# KM12 colon = tested on: KM12 colon
SMILES,growth (T-47D breast),growth (BT-549 breast),growth (MDA-MB-435 melanoma),growth (SW-620 colon),growth (MCF7 breast),growth (HCT-116 colon),growth (HCC-2998 colon),growth (KM12 colon)
CC(C)Cc1ccc([C@H](C)C(=O)O)cc1,102%,107%,103%,110%,94.8%,103%,108%,108%
COc1cc(NC(=O)Nc2cnc(Nc3ccc(N4CCOCC4)cc3)nc2Oc2cccc(OC)c2)cc(OC)c1,49.6%,28.8%,51.6%,72.6%,50.6%,32.4%,45.4%,53.3%
CC(=O)N[C@H](C(=O)N[C@@H](CCCNC(=N)N)C(=O)N[C@@H](CCCCN)C(=O)N[C@@H](CCCNC(=N)N)C(=O)N[C@]1(C)CCCCCC/C=C\CCC[C@@](C)(C(=O)N[C@@H](CCCNC(=N)N)C(=O)N[C@@H](CCC(=O)O)C(=O)N[C@@H](CC(C)C)C(=O)N[C@H](C(=O)N[C@@H](CCC(=O)O)C(N)=O)C(C)C)NC(=O)[C@H](CCC(N)=O)NC(=O)[C@H](CC(C)C)NC(=O)[C@H](CC(C)C)NC(=O)[C@H](CCCNC(=N)N)NC(=O)[C@H](CCCNC(=N)N)NC(=O)[C@H](CC(C)C)NC1=O)C(C)C,-35.7% (active),-46% (active),7.66% (active),25.9%,-41.7% (active),11.6%,24.8%,-16.9% (active)
COc1ccc(-c2cc(-c3cc(OC)ccc3OC)nc(N)c2C#N)cc1,54.4%,24.7%,46.8%,65.5%,38.9%,35.1%,76.6%,71.7%
Cc1ccc(S(=O)(=O)N/N=C2\CCCc3ccccc32)cc1,94%,115%,101%,101%,92.1%,114%,108%,111%
Cc1c(O)c(=O)ccn1C1CCC(CC2CCC(n3ccc(=O)c(O)c3C)CC2)CC1 (stereo not given),32.3%,31.5%,33.3%,43.1%,15.9%,28.4%,55.6%,46.5%
CC(=O)COc1ccc(Cl)cc1Cl,98.7%,111%,102%,97.2%,104%,99.1%,109%,113%
O=C(Nc1ccc(F)cc1)c1cc2ccccc2cc1O,46.3%,72.4%,86.3%,90.9%,58.5%,77.9%,104%,69.2%
CC[N+](CC)=c1ccc2nc3c(cc(NCc4ccccc4)c4ccccc43)oc-2c1,-55.9% (active),39.4%,-98.9% (active),-82.5% (active),-82.2% (active),-35.6% (active),-94.8% (active),-88.6% (active)
Cc1ccc2nc(Cl)c(-c3nc4ccccc4o3)cc2c1,83.9%,88.5%,99.8%,103%,92.4%,97.3%,87.8%,89.5%
CC(C)(C)OC(=O)CN1CCc2c(sc3ncnc(N/N=C/c4cccc5ccccc45)c23)C1,26.4%,64.3%,27.6%,33.9%,-24.5% (active),26%,44.1%,53.1%
Cc1cn(-c2cccc(NC(=O)c3ccc(C)c(Nc4nccc(-c5cccnc5)n4)c3)c2)cn1,46%,-39.4% (active),-27.8% (active),20.2%,-24.6% (active),-87.4% (active),41.7%,-94.9% (active)
COc1cc(-c2nn(-c3cccc(NC(=O)NCCNC(=O)c4ccccc4)c3)cc2-c2ccncc2)ccc1Cl,-7.51% (active),-7.03% (active),2.69% (active),11.8%,6.01% (active),3.85% (active),31.3%,12.2%
CC(C)(O)CCl,116%,116%,102%,99.5%,100%,110%,109%,107%
COc1ccc2c(c1)C(=O)/C(=C/c1ccc([N+](=O)[O-])o1)O2,-46.9% (active),-49.9% (active),-72.5% (active),-60.4% (active),-18.7% (active),-44.9% (active),-78.5% (active),-80.3% (active)
COc1cc(C(=O)/C(C)=C/c2c[nH]c3ccccc23)cc(OC)c1OC,53%,-9% (active),5.74% (active),29.9%,15.4%,2.11% (active),15.2%,16.5%
Nc1c(Br)cc(Br)c2c1[nH]c(=O)c1ccccc12,39.2%,76.8%,93.3%,73.4%,22.1%,83.1%,87.5%,101%
O=C(N/N=C/c1cc([N+](=O)[O-])ccc1O)c1cccc2ccccc12,28.3%,45.2%,57.1%,47.7%,16.5%,18.4%,52.4%,56.1%
Cc1c[nH]c(=O)n(Cc2nnc(CCC(=O)c3nc4ccccc4[nH]3)o2)c1=O,34.3%,18.9%,-45.8% (active),28.9%,9.44% (active),6.25% (active),-27.9% (active),4.98% (active)
COc1ccc2c(c1)OC(N)=C(C#N)C2c1cc(OC)c(OC)c(OC)c1 (stereo not given),16.7%,5.64% (active),-16.7% (active),17.1%,13.3%,3.4% (active),15%,-10.3% (active)
CCOC(=O)c1cc(C(=O)c2ccc(Cl)cc2)n2ccc(-c3cc[n+](CC(=O)c4ccc(OC)cc4)cc3)cc12,83.4%,82.1%,75.5%,-29.5% (active),1.28% (active),5.5% (active),100%,64.4%
Cc1n[nH]c(C)c1N=Nc1cccc2c1C(=O)c1ccccc1C2=O,79.3%,100%,107%,84.6%,81%,77.8%,96.1%,99.5%
CCN1CC(CCN2CCOCC2)C(C(c2ccccc2)c2ccccc2)C1=O (stereo not given),99.6%,109%,99.3%,106%,97.9%,114%,105%,117%
COc1ccc2nc(-c3ccc(Cl)cc3)cc(-c3nnc(SC/C(=N\O)c4ccccc4)n3-c3ccccc3)c2c1,63.5%,90.8%,83.1%,90.5%,69.3%,67.9%,115%,69.2%
COc1cc2c(Nc3ccc(S(N)(=O)=O)cc3)ncnc2c(OC)c1OC,97%,126%,105%,95.7%,96.6%,108%,98.4%,99.2%
O=C(O)c1ccc(-n2cc(CNc3ccc(Cl)cc3)c(-c3ccccc3)n2)cc1,89.4%,90.2%,91.9%,92.6%,87.4%,85.9%,113%,87.8%
COc1cc2c3c(n(C4CCNCC4)c(=O)c2cc1OC)-c1cc2c(cc1C3=O)OCO2,-51.1% (active),-58% (active),-44.1% (active),-73.2% (active),-53.8% (active),-60.7% (active),-95% (active),-79.6% (active)
Clc1nc2ccc(Br)cc2cc1-c1nc2ccccc2[nH]1,104%,85.9%,102%,89.7%,42.5%,77.8%,108%,90.7%
CCOC(=O)/C(=C(\C)N)C1CC(=O)NC1=O (stereo not given),110%,87.3%,100%,96.8%,91%,107%,103%,121%
C=CCn1c(SCC(=O)Nc2ccc(C(=O)/C=C/c3ccc(OC)cc3)cc2)nnc1-c1ccc(OC)c(OC)c1,58.3%,75.8%,86.7%,97.2%,43.5%,55.5%,94.6%,87.9%
